What all share (design): scale not given: direction of the effect not stated beside the values
Assay [1] has as its target Protein translocase subunit SecA (Escherichia coli (strain K12)) (UniProt P10408). Put plainly: Assay to Identify E. coli SecA ATPase Inhibitors. The class given is functional. The settings on record: 30 µM.
Assay [2] has as its target T1, Ubiquitin-activating enzyme e1, putative (Leishmania donovani (strain BPK282A1)) (UniProt E9BSI1).
T1 sequence (whole entry): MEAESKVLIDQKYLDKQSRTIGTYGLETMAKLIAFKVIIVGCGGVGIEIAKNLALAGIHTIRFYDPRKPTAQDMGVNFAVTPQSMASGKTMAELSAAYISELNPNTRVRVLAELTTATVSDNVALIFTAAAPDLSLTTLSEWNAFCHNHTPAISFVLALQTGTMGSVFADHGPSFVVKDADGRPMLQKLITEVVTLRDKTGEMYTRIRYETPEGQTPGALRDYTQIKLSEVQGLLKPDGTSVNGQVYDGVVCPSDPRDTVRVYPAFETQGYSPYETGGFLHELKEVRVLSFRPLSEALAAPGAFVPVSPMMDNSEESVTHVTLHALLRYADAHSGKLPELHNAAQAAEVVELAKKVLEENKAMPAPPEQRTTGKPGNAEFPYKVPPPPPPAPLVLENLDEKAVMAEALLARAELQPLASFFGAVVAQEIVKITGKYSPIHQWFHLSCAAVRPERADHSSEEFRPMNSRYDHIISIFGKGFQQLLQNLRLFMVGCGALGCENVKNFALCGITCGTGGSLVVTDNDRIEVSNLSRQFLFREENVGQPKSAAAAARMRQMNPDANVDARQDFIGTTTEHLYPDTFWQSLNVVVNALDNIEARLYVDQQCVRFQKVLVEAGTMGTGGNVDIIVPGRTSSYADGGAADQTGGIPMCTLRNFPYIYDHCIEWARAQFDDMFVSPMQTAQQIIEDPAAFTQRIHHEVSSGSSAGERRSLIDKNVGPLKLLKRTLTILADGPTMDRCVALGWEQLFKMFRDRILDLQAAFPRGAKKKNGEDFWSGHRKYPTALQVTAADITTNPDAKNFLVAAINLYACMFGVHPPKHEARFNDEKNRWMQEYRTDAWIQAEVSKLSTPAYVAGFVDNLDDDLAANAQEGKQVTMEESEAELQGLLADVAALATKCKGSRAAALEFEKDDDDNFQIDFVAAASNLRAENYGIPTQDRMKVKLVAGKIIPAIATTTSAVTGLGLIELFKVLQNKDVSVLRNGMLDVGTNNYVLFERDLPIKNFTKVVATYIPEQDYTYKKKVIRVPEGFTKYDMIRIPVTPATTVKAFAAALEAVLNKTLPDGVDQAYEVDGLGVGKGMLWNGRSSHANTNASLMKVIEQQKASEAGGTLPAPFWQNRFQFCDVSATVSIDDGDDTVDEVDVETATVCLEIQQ
Kind of assay: Leishmania donovani Ubiquitin Activating Enzyme (LdE1). The class given is functional. The settings on record: 30 µM.

For assay [3], the target named is AMP-activated protein kinase, AMPK (Homo sapiens) (UniProt P54646+O43741+P54619+Q9UGJ0+Q9Y478+Q13131+Q9UGI9). Kind of assay: AMP-dependent Kinase enzyme assay. An in vitro enzyme assay that detects ADP turnover that is directly proportional to AMPK activity. This uses naive AMPK that is activated during the assay with MK-8722. The class given is functional. The settings on record: 30 µM.

Assay [4] concerns the target Sialic acid-binding Ig-like lectin 9 (Homo sapiens) (UniProt Q9Y336). Put plainly: Hs-Siglec9 ALPHAscreen SOP 20170721. The settings on record: 10 µM.
The subject of a further assay is Trypanosoma cruzi. Kind of assay: Trypanosoma cruzi phosphomannomutase and mannose-1-phosphate guanylyltransferase assay. The class given is functional. To be noted: 10 µM.
For assay [5], the target named is T2, Arginase-2, mitochondrial (Homo sapiens) (UniProt P78540).
T2 sequence (whole entry): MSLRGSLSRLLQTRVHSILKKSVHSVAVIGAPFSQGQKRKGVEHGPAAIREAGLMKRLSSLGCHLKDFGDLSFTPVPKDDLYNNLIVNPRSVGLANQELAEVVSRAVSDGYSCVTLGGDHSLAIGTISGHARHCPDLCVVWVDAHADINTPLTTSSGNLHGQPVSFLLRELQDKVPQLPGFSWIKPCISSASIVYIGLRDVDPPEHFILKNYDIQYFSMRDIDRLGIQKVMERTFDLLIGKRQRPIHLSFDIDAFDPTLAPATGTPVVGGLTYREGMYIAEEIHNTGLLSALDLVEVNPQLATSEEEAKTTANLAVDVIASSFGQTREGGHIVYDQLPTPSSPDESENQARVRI
Put plainly: in vitro enzyme assay to detect the production of urea directly proportional to the activity of Arginase II. Note: in the data most compounds retested in dose-response had high values. The class given is functional. The settings on record: 33.3 µM.

The target in assay [6] is T3, Proteasome subunit beta (Trypanosoma cruzi) (UniProt O96673).
T3 sequence (whole entry): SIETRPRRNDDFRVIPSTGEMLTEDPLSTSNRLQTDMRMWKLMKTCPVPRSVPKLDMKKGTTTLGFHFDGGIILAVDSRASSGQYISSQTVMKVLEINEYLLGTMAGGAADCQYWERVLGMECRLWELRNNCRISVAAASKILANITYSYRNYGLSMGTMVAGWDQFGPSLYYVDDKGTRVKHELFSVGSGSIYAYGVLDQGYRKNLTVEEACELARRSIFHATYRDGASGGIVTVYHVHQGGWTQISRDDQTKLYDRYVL
Put plainly: Trypanosoma cruzi proteasome chymotrypsin-like activity (TcProtChymo) assay. Note: in the data most compounds retested in dose-response had high values. The class given is functional. To be noted: 9.37 µM.

For the next assay, the species on record is Homo sapiens. Kind of assay: To identify inhibition of the IFN signalling (Jak-Stat) pathway via expression of an eGFP reporter gene under the control of an IFN-stimulated response element (ISRE) containing MxA promoter. The class given is functional. To be noted: 30 µM.
In assay [7] the target is T4, Tyrosyl-tRNA synthetase, putative (Trypanosoma cruzi (strain CL Brener)) (UniProt Q4DSP6).
T4 sequence (whole entry): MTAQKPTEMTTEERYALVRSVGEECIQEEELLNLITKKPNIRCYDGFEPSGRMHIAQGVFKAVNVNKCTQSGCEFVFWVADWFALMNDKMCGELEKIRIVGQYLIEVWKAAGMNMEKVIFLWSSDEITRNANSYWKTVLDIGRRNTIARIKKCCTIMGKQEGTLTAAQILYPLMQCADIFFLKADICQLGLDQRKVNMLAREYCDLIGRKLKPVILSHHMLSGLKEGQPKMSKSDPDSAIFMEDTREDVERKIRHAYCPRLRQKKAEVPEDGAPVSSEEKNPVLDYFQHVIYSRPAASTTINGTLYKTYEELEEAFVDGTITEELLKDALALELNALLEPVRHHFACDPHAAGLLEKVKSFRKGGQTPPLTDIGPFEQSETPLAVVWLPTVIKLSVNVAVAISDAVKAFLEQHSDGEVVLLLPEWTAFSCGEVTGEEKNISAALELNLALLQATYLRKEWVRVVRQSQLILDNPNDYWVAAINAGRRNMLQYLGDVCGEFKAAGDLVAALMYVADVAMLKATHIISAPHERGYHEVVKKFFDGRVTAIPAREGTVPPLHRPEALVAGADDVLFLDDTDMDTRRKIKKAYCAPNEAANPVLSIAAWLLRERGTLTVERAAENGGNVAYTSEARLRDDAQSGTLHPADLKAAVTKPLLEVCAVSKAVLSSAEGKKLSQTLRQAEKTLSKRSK
Put plainly: Trypanosoma cruzi tyrosyl tRNA synthetase (TcYRS) _High Tyrosine SOP. Note: in the data most compounds retested in dose-response had high values. The class given is functional. The settings on record: 30 µM.

For assay [8], the target named is T4, Tyrosyl-tRNA synthetase, putative (Trypanosoma cruzi (strain CL Brener)). Kind of assay: Trypanosoma cruzi tyrosyl tRNA synthetase (TcYRS) SOP. The class given is functional. To be noted: 30 µM.
Assay [9] deals with Chromo domain-containing protein 1 (Saccharomyces cerevisiae (strain ATCC 204508 / S288c) (Baker's yeast)) (UniProt P32657). Put plainly: ScCHD-1 Enzyme Inhibition Assay. Note: in the data most compounds retested in dose-response had high values. The class given is functional. To be noted: 30 µM.
The subject of the next assay is N/A. Kind of assay: Trypanosoma cruzi proteasome luciferase counter-screen. The class given is functional. To be noted: 9.37 µM.

Where “and” joins values, the source holds several entries; their conditions need not be identical. Equal entries are not always repeated. For part of these data: Measured potencies and affinities stand elsewhere.

Sequence of Sialic acid-binding Ig-like lectin 9 (Homo sapiens) (Q9Y336 whole entry): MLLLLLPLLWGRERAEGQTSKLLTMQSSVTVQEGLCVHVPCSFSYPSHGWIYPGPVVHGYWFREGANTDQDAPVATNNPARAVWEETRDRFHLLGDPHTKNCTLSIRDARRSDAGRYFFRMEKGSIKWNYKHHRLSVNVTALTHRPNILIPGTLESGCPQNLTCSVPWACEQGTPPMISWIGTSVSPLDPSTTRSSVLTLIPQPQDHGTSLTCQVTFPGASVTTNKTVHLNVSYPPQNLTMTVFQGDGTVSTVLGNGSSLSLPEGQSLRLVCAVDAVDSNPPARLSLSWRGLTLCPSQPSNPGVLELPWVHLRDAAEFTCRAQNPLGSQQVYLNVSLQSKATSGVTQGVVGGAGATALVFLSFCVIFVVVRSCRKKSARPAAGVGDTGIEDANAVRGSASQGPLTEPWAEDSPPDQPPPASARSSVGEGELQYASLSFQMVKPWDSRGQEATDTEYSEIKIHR
Sequence of Chromo domain-containing protein 1 (Saccharomyces cerevisiae (strain ATCC 204508 / S288c) (Baker's yeast)) (P32657 whole entry, the tested form may be a part): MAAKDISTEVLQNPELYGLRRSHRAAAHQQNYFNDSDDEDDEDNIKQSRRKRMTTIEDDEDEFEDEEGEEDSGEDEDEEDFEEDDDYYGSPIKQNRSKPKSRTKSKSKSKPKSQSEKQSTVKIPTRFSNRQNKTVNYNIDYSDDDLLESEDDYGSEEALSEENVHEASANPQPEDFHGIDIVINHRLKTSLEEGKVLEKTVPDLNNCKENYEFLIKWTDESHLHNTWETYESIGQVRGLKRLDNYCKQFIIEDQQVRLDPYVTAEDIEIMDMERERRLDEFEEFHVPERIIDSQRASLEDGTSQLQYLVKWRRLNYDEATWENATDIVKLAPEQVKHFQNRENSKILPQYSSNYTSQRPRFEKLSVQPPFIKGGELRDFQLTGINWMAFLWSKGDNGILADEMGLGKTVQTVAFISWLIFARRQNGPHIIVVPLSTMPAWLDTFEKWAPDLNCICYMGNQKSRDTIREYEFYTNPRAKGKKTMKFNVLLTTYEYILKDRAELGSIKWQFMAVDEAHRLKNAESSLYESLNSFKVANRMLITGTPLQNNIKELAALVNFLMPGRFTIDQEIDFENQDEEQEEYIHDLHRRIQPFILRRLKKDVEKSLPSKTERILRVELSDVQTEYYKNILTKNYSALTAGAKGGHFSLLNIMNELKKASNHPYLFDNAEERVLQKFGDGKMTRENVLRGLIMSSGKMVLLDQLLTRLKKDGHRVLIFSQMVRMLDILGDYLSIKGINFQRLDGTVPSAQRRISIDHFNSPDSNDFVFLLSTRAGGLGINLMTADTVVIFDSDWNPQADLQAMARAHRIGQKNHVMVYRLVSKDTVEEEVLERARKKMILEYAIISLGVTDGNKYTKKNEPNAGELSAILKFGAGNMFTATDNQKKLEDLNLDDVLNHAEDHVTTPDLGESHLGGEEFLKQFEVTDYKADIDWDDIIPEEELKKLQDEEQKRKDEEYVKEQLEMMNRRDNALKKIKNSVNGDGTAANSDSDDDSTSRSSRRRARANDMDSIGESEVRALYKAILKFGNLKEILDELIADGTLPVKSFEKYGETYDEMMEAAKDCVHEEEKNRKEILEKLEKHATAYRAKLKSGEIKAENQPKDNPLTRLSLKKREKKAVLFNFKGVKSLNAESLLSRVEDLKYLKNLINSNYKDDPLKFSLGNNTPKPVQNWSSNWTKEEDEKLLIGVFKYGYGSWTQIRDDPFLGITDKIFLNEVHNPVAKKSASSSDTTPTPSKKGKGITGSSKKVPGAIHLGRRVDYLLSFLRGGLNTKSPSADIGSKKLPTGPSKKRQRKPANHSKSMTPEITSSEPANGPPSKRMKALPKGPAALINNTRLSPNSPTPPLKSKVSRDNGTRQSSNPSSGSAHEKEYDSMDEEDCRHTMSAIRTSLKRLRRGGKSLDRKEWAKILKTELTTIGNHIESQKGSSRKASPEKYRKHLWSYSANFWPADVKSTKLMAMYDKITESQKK
Sequence of Protein translocase subunit SecA (Escherichia coli (strain K12)) (P10408 whole entry): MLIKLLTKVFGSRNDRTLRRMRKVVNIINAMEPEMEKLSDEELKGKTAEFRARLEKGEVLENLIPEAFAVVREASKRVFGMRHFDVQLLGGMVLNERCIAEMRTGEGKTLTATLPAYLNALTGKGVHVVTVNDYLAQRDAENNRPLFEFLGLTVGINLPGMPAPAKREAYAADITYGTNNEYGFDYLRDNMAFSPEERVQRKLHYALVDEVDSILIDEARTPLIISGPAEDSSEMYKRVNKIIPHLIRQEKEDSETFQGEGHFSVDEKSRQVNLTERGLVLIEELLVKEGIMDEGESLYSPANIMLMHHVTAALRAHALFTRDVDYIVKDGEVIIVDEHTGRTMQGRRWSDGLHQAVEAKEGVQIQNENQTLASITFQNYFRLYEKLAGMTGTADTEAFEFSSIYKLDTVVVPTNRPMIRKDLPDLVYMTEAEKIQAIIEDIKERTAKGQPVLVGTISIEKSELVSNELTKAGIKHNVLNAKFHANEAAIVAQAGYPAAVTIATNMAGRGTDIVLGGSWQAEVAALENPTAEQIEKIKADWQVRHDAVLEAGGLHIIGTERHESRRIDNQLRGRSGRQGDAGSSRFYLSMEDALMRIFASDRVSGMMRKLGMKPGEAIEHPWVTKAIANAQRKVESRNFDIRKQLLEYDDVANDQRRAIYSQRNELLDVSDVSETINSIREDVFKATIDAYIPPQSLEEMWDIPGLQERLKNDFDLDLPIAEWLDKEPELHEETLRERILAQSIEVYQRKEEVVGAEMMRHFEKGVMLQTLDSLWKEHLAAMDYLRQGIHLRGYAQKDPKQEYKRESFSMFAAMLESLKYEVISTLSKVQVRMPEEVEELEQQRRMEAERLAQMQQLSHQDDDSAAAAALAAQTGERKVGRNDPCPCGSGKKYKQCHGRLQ

On to `O=c1n(CCSCc2ccccc2F)nc2ccccn12`, for which the Percent Effect is -4.09% in assay [1]; 7.79% in [2]; 0.704% in assay [3]; -1.41% in assay [4]; 7.15% in the assay on Trypanosoma cruzi; 4% in [5]. Also, the Percent Effect in [6] is 1.7%; in the assay filed under Homo sapiens, 16.8%; in assay [7], 0.952%; in [8], 11.8%; in [9] it was -29.5%.

For the compound `Cc1cc(C(=O)N2CCC3(CCCN(CC4CC4)C3=O)C2)c(C)n1C` (stereo not drawn), the Percent Effect is -5.53% in assay [1]; 5.48% in assay [2]; -5.43% in [3]; 6.36% in assay [4]; 0.794% in the assay with Trypanosoma cruzi; -4.39% in assay [5]. For the same compound, the Percent Effect is 49.3% and 56.6% and 47.8% in assay [6]; 11% and 8.3% in the assay on N/A; 10.3% in the assay listed under Homo sapiens; 20.8% in assay [7]; 28.4% in assay [8]; -1.72% in assay [9].

Consider `COc1ccc([C@@H]2CN(C(=O)CCC(F)(F)F)C[C@H]2NC(C)=O)cc1`, for which the Percent Effect is -3.18% in assay [1]; 2.67% in assay [2]; 0.154% in assay [3]; -0.127% in assay [4]; -2.63% with Trypanosoma cruzi; 2.6% in [5]. The Percent Effect in [6] is 16.7%; in the assay listed under Homo sapiens, 1.55%; in [7] it was 6.01%; in assay [8], 8.64%; in [9] it was -6.25%.

Consider `CCN(c1ccc(C(=O)NCCCN2CCOCC2)cc1)S(=O)(=O)CC`, for which the Percent Effect in assay [1] is -3.73%; in [2], 10.5%; in assay [3], -2.83%; in assay [4] it was -8.52%; in the assay on Trypanosoma cruzi, -6.33%; in assay [5], 2.37%. Also, the Percent Effect in [6] is 15.8%; in the assay listed under Homo sapiens, -2.55%; in assay [7], -1.06%; in [8] it was -2.6%; in assay [9], -5.76%.

Regarding `Cc1cc(CN2CCN(c3ccc4nncn4n3)C(C)C2)no1` (stereo not drawn), the Percent Effect in assay [1] was -6.67%; in assay [2], 20.8%; in assay [3], -6.96%; in assay [4], 14.4%; in the assay on Trypanosoma cruzi it was 5.8%; in assay [5], 4.63%. For the same compound, the Percent Effect in assay [6] is 11.2%; in the assay filed under Homo sapiens it was 19.6%; in assay [7] it was 9.71%; in [8], 21.9%; in assay [9] it was -10.9%.

Turning to `NC(=O)c1cnn2c1NCC(CNCCc1ccco1)C2` (stereo not drawn), the Percent Effect in assay [1] was -1.64%; in [2] it was 2.63%; in [3] it was 2.04%; in [4], -0.712%; in the assay with Trypanosoma cruzi it was -5.26%; in [5], 3.45%. Besides, the Percent Effect in assay [6] is 8.86%; in the assay listed under Homo sapiens it was 7.72%; in assay [7] it was 2.45%; in assay [8], 7.32%; in assay [9], -1.74%.

As to `Cc1nn(C)c(C)c1C1CCCN1Cc1noc(C2CC2)n1` (stereo not drawn), the Percent Effect in [1] is 2%; in assay [2], 15.8%; in assay [3], -5.38%; in [4], -11.5%; in the assay on Trypanosoma cruzi, -8.87%; in [5], 3.96%. Also, the Percent Effect in assay [6] was 15.5%; in the assay filed under Homo sapiens it was 8.86%; in assay [7] it was 8.37%; in assay [8], 6.17%; in assay [9] it was -6.57%.

With `Cc1noc(C)c1-c1cncc(C2CCCN2Cc2ccncc2)n1` (stereo not drawn), the Percent Effect in assay [1] worked out at 1.38%; in assay [2] it was 1.35%; in [3] it was 12%; in [4] it was 8.81%; in the assay with Trypanosoma cruzi, 0.79%; in assay [5], 0.696%. Also, the Percent Effect is 6.08% in assay [6]; 32.8% in the assay listed under Homo sapiens; 2.15% in assay [7]; 1.3% in assay [8]; -9.13% in assay [9].

Regarding `COc1cccc2cc(CNC(=O)N3CCCC(O)C3)oc12` (stereo not drawn), the Percent Effect was -6.3% in assay [1]; -2.53% in [2]; -3.54% in [3]; 1.57% in assay [4]; 8.59% in the assay with Trypanosoma cruzi; -3.8% in assay [5]. In addition, the Percent Effect is 1.39% in [6]; 6.63% in the assay filed under Homo sapiens; 3.45% in assay [7]; 8.86% in assay [8]; -5.74% in assay [9].

In the case of `Cc1noc(NC(=O)c2ccc(OC(F)(F)F)cc2)n1`, the Percent Effect in assay [1] was -1.74%; in assay [2], 18.4%; in assay [3], -0.843%; in assay [4], 1.75%; in the assay on Trypanosoma cruzi, 2.52%; in assay [5] it was -4.68%. In addition, the Percent Effect in assay [6] was 75.9% and 76.1% and 72%; with N/A, 32.7% and 35.8%; in the assay listed under Homo sapiens, 75.7%; in [7], 15.3%; in [8], 28.4%; in assay [9], -3.4%.

For `CC(C)OCCCNC(=O)c1ccc(-c2ccco2)[nH]c1=O`, the Percent Effect in assay [1] is -4.6%; in [2], 10.8%; in [3], 60.2%; in [4] it was -6.26%; in the assay on Trypanosoma cruzi, -7.83%; in assay [5], -1.6%. In addition, the Percent Effect in assay [6] was 10.1%; in the assay filed under Homo sapiens it was 12.9%; in [7] it was 6.4%; in assay [8] it was 11.1%; in assay [9] it was -5.48%.

These data come from ChEMBL document CHEMBL3988442, “University of Dundee, Small-Polar-MMV Screening Library” (2021).
